Source: PubChem BioAssay
This is one part of a sample in which hits are shown more often than they occur.
KDM5B inh: Primary screen for KDM5B Histone Demethylases FDH-coupled qHTS | KDM5B demethylase, FDH-coupled NADH fluorescence (FDH is formaldehyde dehydrogenase) | Potency, µM (doses to about 57.7 µM), hits mostly inhibitors | 220,000 tested, 2.6% active; active = well fitted inhibition curve with a large enough effect; also: 0% is about no effect; nearly all actives have a fitted effect of over 70% in size
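KDM5BΔAP (200 nM final) in 50 mM HEPES pH 7.5, 0.01% Tween-20 was preincubated 10 min at RT with compound over a concentration range. Substrate mix (H3K4me3 12.5 µM, α-KG 25 µM, Fe²⁺, ascorbate, NAD⁺, FDH) was added, and NADH fluorescence change over 30 min gave dose-response curves.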
An asterisk follows results filed as active; i = inactive. Potency is read from the fitted curve at half-maximal effect.

SMILES	KDM5B inh
COc1cccc(-c2cc3c(=O)n(CCNC(=O)c4ccccc4Cl)ccn3n2)c1	i
O=C(NC1CCN(c2cc(-c3cccs3)[nH]n2)CC1)c1cccc(F)c1	i
CCOCC(=O)N1CCC(O)(c2ccccc2)[C@H](N2CCCC2)C1 (some centres undefined)	10µM*
Cn1c(=O)c2c(ncn2CC(=O)OCC(=O)c2ccc(C3CCCCC3)cc2)n(C)c1=O	i
CSCCC(NC(=O)c1ccc(Cl)cc1Cl)C(=O)Nc1cccc(C(C)=O)c1 (centres undefined)	i
CC(C)C(=O)N1N=C(c2ccco2)CC1c1ccc2nccnc2c1 (centres undefined)	i
Cc1noc(C)c1CC(=O)N1CCCn2cc(-c3ccccc3F)nc21	i
c1ccc(Cc2noc(-c3nc(-c4ccc5c(c4)OCO5)no3)n2)cc1	35µM*
CCCCCC(=O)Nc1nc2c(s1)C[C@@H]1[C@](C)(CO)[C@H](O)CC[C@@]1(C)[C@@H]2CC(=O)N[C@H](C)c1ccccc1	i
COc1cc(SC)ccc1C(=O)OC(C(=O)c1ccccc1)c1ccccc1 (centres undefined)	i
Cc1ccc(C)c([S+](=O)([O-])c2nnn3c2nc(NC2CC2)c2ccccc23)c1	79µM*
COc1ccc(C)cc1S(=O)(=O)n1cc(C)nc1-c1ccccc1	i
CSC(=S)N/N=C1/CCc2ccccc21	i
O=C(COc1ccc2c(=O)c(-c3ccc(Cl)cc3)coc2c1)Nc1nccs1	i
CC(C)(C)c1ccc(/C=C2\Oc3cc(OS(C)(=O)=O)ccc3C2=O)cc1	i
COc1ncccc1-c1cc(C2=CCOCC2)c2cncn2c1	35µM*
O=c1[nH]c(=O)n(CCc2ccccc2)c2c1C(C(F)(F)F)(C(F)(F)F)N=C(c1ccco1)N2	i
O=C(NCc1nnc2n1C(C(=O)NC1CC1)CC2)c1ccc(Cl)cc1Cl (centres undefined)	i
COCCOc1ccc2c(n1)CCN(C(=O)c1ccsc1)C2	i
Cc1ccccc1-c1cc(=O)c2cc(NC(=O)c3cccnc3)ccc2o1	i
CCNC(=O)N1CCC(c2noc(-c3ccccc3)n2)C1 (centres undefined)	i
N#Cc1ccc(C(=O)NCc2ccc3c(c2)CCN3C(=O)c2ccc(F)cc2)cc1	i
CCCCOc1ccc(C(=O)NC(=S)NCCCO)cc1Br	i
O=C(c1ccsc1)N1CCc2c(nc3cc[nH]n3c2=O)C1	25µM*
COc1ccc(C(=O)N2CCC(N3CC4CC(C3)[C@H]3CCCC(=O)N3C4)CC2)cc1 (some centres undefined)	i
SMILES	KDM5B inh
CCCn1c(=O)n(CC(=O)Nc2c(C)cccc2C)c(=O)c2c1nc(C)n2CCOC	i
CCCCNC(=S)Nc1ccccc1Cl	i
Cc1ccc(CN2CCC3(CC2)NC(=O)c2ccccc2O3)cc1	i
Cc1cc(-c2nc(-c3c(C)noc3C)cc3c2cc(C)n3CCN(C)C)ccn1	35µM*
COc1ccc(N2C(=O)CSC23CCN(C(=O)Nc2ccc([N+](=O)[O-])cc2)CC3)cc1	i
CCOc1ccc(NC(=O)Cc2c(C(=O)O)n(C)c3ccccc23)cc1	i
Cc1cc(SCC(=O)NN2C(=O)NC3(CCC(C)CC3)C2=O)nc2ccccc12 (centres undefined)	i
CC(Sc1nc(C(F)(F)F)nc2ccccc12)C(=O)N1CCCC1 (centres undefined)	i
Cc1ccccc1OCC(O)Cn1c(NCCc2ccccc2)nc2c1c(=O)[nH]c(=O)n2C (centres undefined)	i
CCOCC1(C)COc2ccc(C(=O)NCCc3ccccc3)cc2N1 (centres undefined)	40µM*
C(#CCn1c2ccccc2c2ccccc21)CN1CCOCC1	i
O=C(Cc1cccc(F)c1)NCCn1ccn2nc(-c3ccc(F)cc3)cc2c1=O	i
Cc1ccc(CNC(=O)N2CCC(Oc3ccccc3-c3nc(C)no3)C2)cc1 (centres undefined)	i
Cc1ccc(C)c(NC(=O)N2CCCC2c2ccccc2Cl)c1 (centres undefined)	i
CC1(C)CC(NC(=O)c2cc3cc(Br)ccc3oc2=O)CC(C)(C)N1	i
CNC(=S)N/N=C1/CCCCC1C (centres undefined)	i
CNC(=O)C1(C)CN(Cc2ccccc2)Cc2ccc(N3CCOCC3)nc21 (centres undefined)	35µM*
O=C1CC2(CCN(CC3CCCCC3)CC2)Oc2cc(Cl)ccc21	i
Cc1nc(C(=O)NCc2cccs2)ccc1C#N	i
O=C(NCCc1c[nH]c2ccccc12)[C@@H]1C[C@H]2C(=O)NCCCCCCN(C(=O)c3ccco3)[C@H]2C1	i
COC(=O)c1cnc(N2CCN(c3ccccc3)CC2)c2ccccc12	i
COc1cccc(CN2CC3(CCN(C)C3)c3cc(C(=O)NC4CCCCC4)ccc32)c1 (centres undefined)	35µM*
CC(C)(C)C1CCC(=NNC(=S)NC2CCCCC2)CC1 (centres undefined)	i
CC(C)(C)CC(=O)NCCc1ccsc1	i
COc1ccc(CNC(=O)N2CCN(S(=O)(=O)c3c(Cl)cccc3Cl)CC2)cn1	i
COCCN1Cc2[nH]nc(-c3ccc(OC)c(F)c3)c2CC1=O	i
